According to PubChem BioAssay AID492998 (Southern Research Specialized Biocontainment Screening …, 2010):
In all, about 2,300 compounds went through this assay and about 550 (24%) were called active. How the calls were made is not given here. The list is a sample of the results. Entries with a potency or affinity are not part of this list.

Test: Vero E6 cell cytotoxicity, dose response, cytotoxicity control for non-replicating M. tuberculosis project, secondary assay (AID 492998)
Conditions: series mostly up to 20 µM

Structure (SMILES)	outcome
CC(=O)c1ccc(NC(=O)c2cc(CC(C)C)on2)cc1	inactive
CC(C)(C)Nc1nc(NC(C)(C)C)nc(-n2ccnc2)n1	inactive
O=C(NC(=S)Nc1ccc(F)cc1)C1CCCCC1	inactive
COC(=O)COc1cccc(NC(=O)c2ccc(Cl)cc2)c1	inactive
Cc1cc(Br)ccc1OCC(=O)NNC(=O)C(=O)Nc1ccccc1	inactive
Cc1cc(OCC(=O)Nc2ccncc2)ccc1Br	inactive
CCc1ccc(NC(=O)C(=O)NNC(=O)COc2cccc(OC)c2)cc1	inactive
Cc1cc(NC(=O)COc2ccccc2)ccc1Cl	inactive
O=C(NNC(=O)c1ncc(Cl)c(Cl)c1Cl)c1ccc(F)cc1	inactive
CC(C)c1ccc(OCC(=O)NNC(=O)c2cnccn2)cc1	inactive
O=C(Oc1cccnc1)c1ccc(Cl)c(Cl)c1	inactive
CCc1ccc(OCC(=O)Nc2ccncc2)c(Br)c1	inactive
Cc1cc2cc(CNC(=O)C3CCCC3)ccc2n1C	inactive
O=C(CCC1CCCCC1)NCc1ccc(F)cc1	inactive
Clc1ccc(SCCCCN2CCNCC2)cc1	inactive
O=C(NCC1CCCCC1)c1ccc([N+](=O)[O-])cc1	inactive
CCCCOC(=O)c1ccc(NC(=O)c2nn(C)cc2Br)cc1	inactive
O=C(NCCSc1ccccc1)c1ccc(Br)cc1	inactive
Cc1ccc2cc(/C=N/NC(=O)[C@H](C)NC(=O)OC(C)(C)C)c(Cl)nc2c1	inactive
CN1CC(=O)NC1=NC(=O)C12CC3CC(CC(C3)C1)C2	inactive
Cc1cc(Br)ccc1OCCCCN1CCCCC1	inactive
CCOC(=O)c1csc(NC(=O)COc2ccc(Cl)cc2Cl)n1	inactive
CCOc1ccc(Cn2c(=O)oc3ccccc32)cc1	inactive
CC1C/C(=N/N2C(=O)CSC2=S)CC(C)(C)C1 (centres undefined)	inactive

Structure (SMILES)	outcome
CC1=C(/C=C/C(C)=N\NC(=O)c2ccncc2)C(C)(C)CCC1	inactive
C/C(=N/NC(=O)c1ccncc1)C1=C(O)CC(C)(C)CC1=O	inactive
C=CCNCC(=O)N1N=C(c2ccc3ccccc3c2)CC1c1ccc(OC)cc1 (centres undefined)	inactive
CCn1nnc(NC(=O)c2sc3ccccc3c2Cl)n1	inactive
CCn1ccc(C(=O)Nc2cccc(Cl)c2)n1	inactive
CCCc1cc(C(=O)Nc2cccc(C(C)=O)c2)no1	inactive
CC(C)(C)c1ccc(OCCC(=O)OCC(=O)NC2CCCCC2)cc1	inactive
COC(=O)CCC(=O)Nc1sc(Cc2ccccc2)c(C)c1C(N)=O	inactive
COc1ccc(C(CNC(=O)c2cccc(NS(=O)(=O)c3ccc(C)c(F)c3)c2)N2CCCC2)cc1 (centres undefined)	inactive
Cc1noc2ncnc(Sc3ccc(Br)cc3)c12	inactive
COC(=O)c1ccccc1Sc1ncnc2onc(C)c12	inactive
CCOC(=O)CNc1ccc(C(=O)OCC)cc1[N+](=O)[O-]	inactive
CC(C)c1ccc(N2C(=O)NC(=O)/C(=C/C=C/c3ccco3)C2=O)cc1	inactive
Brc1ccc(CSc2nnc(-c3ccco3)o2)cc1	inactive
CCCc1ccc(OCc2ccc(C(=O)N/N=C/c3cccnc3)o2)cc1	inactive
O=c1oc(/C=C/c2ccc([N+](=O)[O-])s2)nc2ccccc12	inactive
NC(=O)c1ccc(N=Cc2ccc([N+](=O)[O-])s2)cc1	inactive
CN1C(=O)NC(=O)/C(=C/c2ccc([N+](=O)[O-])s2)C1=O	inactive
Cc1cc(C)n(CC(=O)N/N=C/c2ccc([N+](=O)[O-])s2)n1	inactive
NNC(=O)CNC(=O)C12CC3CC(CC(C3)C1)C2	inactive
COc1ccccc1C1=NOC(COC(=O)c2ccc([N+](=O)[O-])cc2)C1 (centres undefined)	inactive
COCCNC(=O)c1cc2cc(Cl)cc(Cl)c2oc1=O	inactive
Cc1cccc(OC(=O)c2sc3ncn(C)c(=O)c3c2C)c1	inactive
CCn1c2ccccc2c2cc(CNCc3ccc(OC)cc3OC)ccc21	inactive

Structure (SMILES)	outcome
O=C(COc1ccc(Cl)cc1)OCC(=O)N1CCCc2ccccc21	inactive
CC(C)(C)/C(O)=C/c1nc2ccccc2oc1=O	inactive
COc1ccc(NC(=O)c2cnc(SC)nc2)cc1	inactive
COc1ccc(NC(=O)CO/N=C2/CCCc3nonc32)c(OC)c1	inactive
CCOC(=O)N1CCC(N2CCCC(C(=O)c3ccc4cc(OC)ccc4c3)C2)CC1 (centres undefined)	inactive
COc1ccc(C(=O)COC(=O)c2ccc(Cl)nc2)c(OC)c1	inactive
O=C(COC(=O)CC1CCCC1)Nc1ccc(OC(F)F)cc1	inactive
CCCCOC(=O)c1ccc(OC(=O)c2cccnc2)cc1	inactive
Cc1cc(C)cc(OC(=O)c2cccnc2)c1	inactive
CCc1cccc(OCCCn2ccnc2)c1	inactive
CN1/C(=C\C(=O)COC(=O)C2COc3ccccc3O2)C(C)(C)c2ccccc21 (centres undefined)	inactive
CN1/C(=C\C(=O)COC(=O)c2ccc([N+](=O)[O-])o2)C(C)(C)c2ccccc21	inactive
C=CC(=O)Oc1ccc(N2Cc3ccccc3C2=O)cc1	inactive
CC1=NN(C(=O)CCCc2ccccc2)C(O)(C(F)(F)F)C1 (centres undefined)	inactive
Cc1ccc(/C(O)=C/c2nc3ccccc3oc2=O)cc1	inactive
CN(CC(=O)Nc1ccc(Cl)cc1)C1CCCCC1	inactive
COc1ccc(OCCCC(=O)Nc2ccc(N3CCOCC3)cc2)cc1	inactive
CCOCCOC(=O)c1ccc(NC(=O)C2COc3ccccc3O2)cc1 (centres undefined)	inactive
CCOC(=O)COc1ccc2c(c1)c(C(C)=O)c(C)n2Cc1ccccc1	inactive
Cc1c(C(=O)N(C)C)sc2nc(-c3ccccn3)[nH]c(=O)c12	inactive
Cc1nnc(SCCC(=O)Nc2ccc(Cl)cc2)o1	inactive
Cc1nc2ccc(OC(=O)c3ccccc3)cc2s1	inactive
CCOc1ccc2nc(/N=C/c3nc(-c4ccccc4)oc3O)sc2c1	inactive
O=C(COc1ccccc1)NNc1nc2ccccc2s1	inactive

Structure (SMILES)	outcome
CCOc1ccc(OCC(=O)Nc2nccs2)cc1	inactive
CCCNC(=O)OCC12CC3CC(CC(C3)C1)C2	inactive
N=C1/C(=C/c2ccc(OC(=O)c3ccco3)cc2)C(=O)N=C2SC=CN12	inactive
c1ccc(CNCCC(Cc2ccccc2)c2ccco2)cc1 (centres undefined)	inactive
CC(C)(C)C(=O)/C=C/Nc1ccccc1O	inactive
CC(=O)c1ccc(Sc2nnnn2-c2ccccc2)c([N+](=O)[O-])c1	inactive
Cc1cc(C)n(C(=O)c2ccc([N+](=O)[O-])cc2[N+](=O)[O-])n1	inactive
CC(=O)Nc1ccc(NC(=O)c2cc([N+](=O)[O-])cc([N+](=O)[O-])c2)cc1	inactive
O=C(NCc1cccs1)c1ccc([N+](=O)[O-])cc1	inactive
COc1ccc2cc(C(=O)NCc3ccccc3)c(=O)oc2c1	inactive
CC(C)OC(=O)c1cc(C(=O)c2cc(Cl)ccc2O)coc1=N	inactive
O=C(NNc1ccc([N+](=O)[O-])cc1)C1CC1c1ccccc1 (centres undefined)	inactive
CC(C)(C)c1ccc(OCCC(=O)OCC(=O)NC2CC2)cc1	inactive
O=C(Oc1ccc(F)cc1)c1ccc2c(=O)n3c(nc2c1)CCC3	inactive
COC(=O)c1ccc(N2CCN(CCNC(=O)Nc3ccc(OC)cc3)CC2)cc1	inactive
C#CCSc1nnc(-c2ccc(C)cc2)o1	inactive
C#CCSc1nnc(-c2ccc(O)cc2)o1	inactive
Cc1cc(Cl)ccc1N(CC(=O)NCc1ccccc1)S(C)(=O)=O	inactive
CCCCn1nnc(NC(=O)COc2ccc(Cl)c(C)c2)n1	inactive
COc1ccc(OC(=O)CCc2c[nH]c3ccccc23)cc1	inactive
N#Cc1ccc(COC(=O)CCc2c[nH]c3ccccc23)cc1	inactive
O=C(COC(=O)CCc1c[nH]c2ccccc12)NCc1ccc(Cl)cc1	inactive
O=C(COC(=O)CCc1c[nH]c2ccccc12)NCc1ccc2c(c1)OCO2	inactive
C=Cc1cccc(NC(=O)COc2ccccc2)c1	inactive

Structure (SMILES)	outcome
COc1ccc(Cc2nnc(SCc3ccc([N+](=O)[O-])cc3)o2)cc1	inactive
Cc1[nH]nc2c1C(c1ccc(-c3ccc(Cl)cc3)o1)C(C#N)=C(N)O2 (centres undefined)	inactive
O=C1/C(=C/c2ccco2)CCC1C1CCCC1 (centres undefined)	inactive
CC(NC(=O)COc1ccccc1F)C1CC2CCC1C2 (centres undefined)	inactive
CCOC(=O)c1ccc(NC(=O)CCSCCc2ccccn2)cc1	inactive
CCOc1ccc(-c2nc3ccccc3c(=O)o2)cc1	inactive
CCOC(=O)N1CCC(NS(=O)(=O)c2cc3c(cc2Cl)NC(=O)CO3)CC1	inactive
CCCNC(=O)N1CCC(c2ccc3c(c2)OCO3)CC1	inactive
OCC1(CCOc2ccccc2)CCN(Cc2cc(Cl)ccc2O)CC1	inactive
COc1ccc(C2(O)CCN(CCCCOc3ccccc3)CC2)cc1	inactive
COc1cccc2cc(C(=O)c3ccc([N+](=O)[O-])cc3)oc12	inactive
CC1COC(=O)C(NNc2ccc(Cl)c(Cl)c2)=N1 (centres undefined)	inactive
CC(=O)Nc1cccc(-c2nc3ccccc3c(=O)o2)c1	inactive
CC(C)Cc1cc(C(=O)Nc2ccc(F)cc2F)no1	inactive
CC(C)c1nnc(NC(=O)c2cc3cc(Br)ccc3oc2=O)s1	inactive
CCCC(=O)Nc1cccc(-c2nc3ccccc3c(=O)o2)c1	inactive
O=C(Oc1ccc(/C=N/O)cc1)c1ccccc1Cl	inactive
O=C(COC(=O)CCN1C(=O)/C(=C\C=C\c2ccccc2)SC1=S)Nc1cc(F)ccc1F	inactive
O=C(O)CCCCCN1C(=O)/C(=C\c2ccncc2)SC1=S	inactive
O=C(NCCN1C(=O)S/C(=C\c2ccccc2F)C1=O)C1CCN(S(=O)(=O)c2cccs2)CC1	inactive
CN1C(=O)/C(=C/c2cccc(Cl)c2)Sc2ccc(C(=O)N3CCCC3)cc21	inactive
O=C(CC1CC2CCC1C2)NCc1cccs1 (centres undefined)	inactive
CCOc1ccc(-c2cc(CCCC(=O)NCCC(C)C)no2)cc1	inactive
